Compound activity deposited in PubChem BioAssay by National Center for Advancing Translational Sciences (NCATS).
12-hLO inh = blocks human 12-lipoxygenase activity. P18054. purified 12-hLO, xylenol orange hydroperoxide absorbance. Potency, µM (series often up to 57.1 µM), most hits filed as inhibitors. 150,000 compounds, 0.12% hits; active means well fitted curve in the direction sought with a large enough effect; inconclusive means small, poorly fitted or top-dose-only effect, or another doubt; inactive means no such curve, though single readings can be large; an effect the other way counts as inactive or inconclusive; further: nearly all actives have a fitted effect of over 55% in size
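Purified human 12hLO (150 nM final) was preincubated with compounds for 15 min at room temperature in 25 mM Hepes pH 7.0, 0.01% Triton X-100, then reacted with 40 uM arachidonic acid for 30 min. Hydroperoxide was detected with ferrous iron/xylenol orange.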
HPGD inh = blocks human HPGD enzyme activity; Potency, µM, usual class: inhibitors; 150,000 compounds, 4.3% hits; AID 894; purified HPGD, NADH fluorescence kinetic, PGE2 substrate
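NADH formation kinetics: reaction with 30 uM PGE2 and 1 mM NAD+ (final), 20 nM enzyme, Tris-HCl pH 8 with Tween 20, after 15 min compound preincubation at room temperature. Fluorescence change, last versus first of five reads.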
IMPase Li inh = IMPase inhibition in cells with lithium potentiation; Potency, µM (titrated, usually from 59.4 µM), actives largely listed as inhibitors; CHO-M1 cells, IP1 TR-FRET (IP-One), carbachol + lithium; 210,000 compounds, 0.35% hits; active means well fitted curve in the direction sought with a large enough effect; inconclusive means small, poorly fitted or top-dose-only effect, or another doubt; inactive means no such curve, though single readings can be large; an effect the other way counts as inactive or inconclusive;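 further: IP1 builds up when IMPase is blocked and the TR-FRET signal falls; nearly all actives have a fitted effect of over 50% in size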
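Readout is a homogeneous TR-FRET IP1 immunoassay (Ex 320, Em 665 and 620), where raised cytosolic IP1 lowers signal. Cells were CHO-M1 treated 30 min at 37C with test compounds plus a little lithium; AC50 values came from Hill-equation fitting.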
PNC assembly inh = inhibitors of perinucleolar compartment assembly | AID 2417 | activity change (PNC), negative = inhibition, % at 10 µM | PC3M PTB-GFP, PNC prevalence imaging, 16 h; active compounds read low | 140,000 compounds, 3.1% hits;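 active means readout at or below -70, meaning at least 70% loss of cells showing the perinucleolar compartment, a nuclear body marking cancer cells; inconclusive means readout between -30 and a set limit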
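PC3M cells stably expressing PTB-GFP, 750–1000 cells/well, treated 16 h at 37 °C with compound (23 nl of library stock), in duplicate. After paraformaldehyde fixation and Hoechst stain, imaged at 20x; PNC prevalence scored by image analysis.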
ALDH1A1 inh = ALDH1A1 (human) enzyme inhibition; Purified ALDH1A1, NADH fluorescence, propionaldehyde substrate; Potency, µM (doses to about 75.3 µM), hits mostly inhibitors; 220,000 compounds, 7.3% hits; P00352
Target sequence (P00352 whole entry, looked up): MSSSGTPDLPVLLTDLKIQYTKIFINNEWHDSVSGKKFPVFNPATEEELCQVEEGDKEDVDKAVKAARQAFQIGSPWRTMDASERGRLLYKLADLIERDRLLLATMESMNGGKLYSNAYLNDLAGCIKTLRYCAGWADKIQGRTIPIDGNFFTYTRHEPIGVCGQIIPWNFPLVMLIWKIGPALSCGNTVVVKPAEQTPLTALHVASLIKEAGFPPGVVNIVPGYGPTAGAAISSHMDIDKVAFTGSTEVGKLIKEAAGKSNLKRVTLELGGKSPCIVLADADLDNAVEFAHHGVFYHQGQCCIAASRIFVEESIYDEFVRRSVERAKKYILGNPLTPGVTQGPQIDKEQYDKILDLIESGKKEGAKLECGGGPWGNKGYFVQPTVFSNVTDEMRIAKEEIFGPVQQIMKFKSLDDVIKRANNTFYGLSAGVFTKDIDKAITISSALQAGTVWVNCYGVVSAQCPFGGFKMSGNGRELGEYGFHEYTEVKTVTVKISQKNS
IMPase inh = IMPase inhibition in cells. 120,000 tested, under 10 active. inhibition (IP1 accumulation), % at 46.1 µM. P97697. CHO-M1 cells, IP1 accumulation, HTRF TR-FRET ratio. AID 901; active means well fitted curve in the direction sought with a large enough effect in the signal ratio, not every such curve was filed as active; inconclusive means small, poorly fitted or top-dose-only effect, or a change in a side signal; inactive means no such curve, though single readings can be large or run the other way; the % refers to the signal ratio;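 further: cells stimulated with carbachol in lithium chloride buffer; higher means more IMPase inhibition seen as more IP1 and lower FRET ratio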
Target sequence (P97697 whole entry, looked up): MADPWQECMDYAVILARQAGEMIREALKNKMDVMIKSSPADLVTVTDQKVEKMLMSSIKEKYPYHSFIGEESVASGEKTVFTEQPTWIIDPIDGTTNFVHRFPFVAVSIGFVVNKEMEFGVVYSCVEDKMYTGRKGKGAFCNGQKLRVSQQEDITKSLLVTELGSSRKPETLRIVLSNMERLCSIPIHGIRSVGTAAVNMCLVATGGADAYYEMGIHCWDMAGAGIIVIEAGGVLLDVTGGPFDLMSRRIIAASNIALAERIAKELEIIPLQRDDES
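Carbachol-driven Gq signalling in CHO-M1 cells (2000/well) generates IP1. Compounds that block IMPase raise IP1 and so reduce the FRET signal from Eu-anti-IP1 and d2-IP1 after a 10 min room-temperature lysis.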
A number is an active result; [ ] = dose if it differs, or a comment. The list is not random: actives were taken first. Their share in the collection is about 11%. Unless noted, the call rests on the fitted dose curve; in most records, active means well fitted inhibition curve with a large enough effect (not every such curve was filed as active); inconclusive means small, poorly fitted or top-dose-only effect, or another doubt; inactive means no such curve, though single readings can be large or run the other way.

How did O=S(=O)(c1ccc(Br)s1)N1CCc2ccccc2C1 do in these assays?
12-hLO inh: inactive; HPGD inh: inactive; IMPase Li inh: inactive; PNC assembly inh: -118.9; ALDH1A1 inh: inactive; IMPase inh: inactive

How did CC(C)(C)c1nnc2sc(SCC(=O)c3ccccc3)nn2c1=O do in these assays?
12-hLO inh: inactive; HPGD inh: inactive; IMPase Li inh: inactive; PNC assembly inh: inactive; ALDH1A1 inh: inconclusive; IMPase inh: inactive

How did CC(C)CCn1c(Sc2nc3ccccc3s2)nc2c1c(=O)[nH]c(=O)n2C do in these assays?
12-hLO inh: inactive; PNC assembly inh: inconclusive; ALDH1A1 inh: 11µM; IMPase inh: inactive

What do the screens show for `COc1ccc(C[C@@H]2CN3C(=NC[C@@H]3C)N2C[C@H](C)NC(=O)CCC2CCCCC2)cc1`?
IMPase Li inh: inactive; ALDH1A1 inh: 7.1µM

How did O=C(OC1CCS(=O)(=O)c2sccc21)c1ccccc1 (configuration not stated) do in these assays?
12-hLO inh: inactive; HPGD inh: inactive; IMPase Li inh: inactive; PNC assembly inh: inconclusive; ALDH1A1 inh: 22.4µM; IMPase inh: inactive

What do the screens show for `CCC(=O)N(CC)C1=C(O)c2ccccc2C(=O)C1=O`?
12-hLO inh: inactive; HPGD inh: 12.6µM; IMPase Li inh: inactive; PNC assembly inh: inconclusive; ALDH1A1 inh: 22.4µM; IMPase inh: inactive

How did O=C1C(=O)N(Cc2ccccc2)C(=O)N1CCOc1ccccc1 do in these assays?
IMPase Li inh: inactive; ALDH1A1 inh: inactive

How did CC(C)(C)C1CCc2c(sc(NC(=O)c3cccc(Cl)c3)c2C(=O)NCc2ccco2)C1 (configuration not stated) do in these assays?
IMPase inh: inactive

How did O=C(Nc1cccc(F)c1)N1CC[C@@]2(CCCN(C(=O)c3ccco3)C2)C1 do in these assays?
12-hLO inh: inactive; HPGD inh: inactive; IMPase Li inh: inactive; ALDH1A1 inh: inconclusive

What do the screens show for `COc1ccc(-n2nnc3c(SCc4ccccc4)ncnc32)cc1`?
12-hLO inh: inactive; HPGD inh: 16µM; IMPase Li inh: inactive; PNC assembly inh: inactive; ALDH1A1 inh: 13µM; IMPase inh: inactive

What do the screens show for `Oc1ccc(N=Cc2ccc(OCc3ccccc3)cc2)cc1`?
IMPase Li inh: inactive; ALDH1A1 inh: 20µM

Results for CCOC(=O)Cn1cc(/C=C/[N+](=O)[O-])c2ccccc21 ?
IMPase Li inh: inactive; ALDH1A1 inh: inconclusive

What do the screens show for `N=C1SCC(=O)N1c1ncc(Cc2ccc(F)cc2)s1`?
IMPase Li inh: inactive; ALDH1A1 inh: inactive

Results for CCOc1ccc(C2CC(=O)Nc3cc4c(cc32)OCO4)cc1OC (configuration not stated) ?
IMPase inh: inactive

How did Cc1ccc(C)c(C2=NNC(=NCc3ccccc3)SC2)c1 do in these assays?
IMPase Li inh: inactive; ALDH1A1 inh: 18µM

How did COc1ccc(S(=O)(=O)N2CCC(C(=O)N3CCCC3)CC2)cc1Cl do in these assays?
12-hLO inh: inactive; HPGD inh: inactive; IMPase Li inh: inactive; PNC assembly inh: inactive; ALDH1A1 inh: inactive; IMPase inh: inactive

Results for CC(C)CNC(=O)c1ccc(NC(=O)c2cccs2)cc1 ?
12-hLO inh: inactive; HPGD inh: 18µM; IMPase Li inh: inactive; PNC assembly inh: inactive; ALDH1A1 inh: inactive

How did COc1ccc2c(c1)CC/C(=C\Nc1ccc3c(c1)OCO3)C2=O do in these assays?
12-hLO inh: inconclusive; HPGD inh: inactive; IMPase Li inh: inactive; PNC assembly inh: inactive; ALDH1A1 inh: 2µM; IMPase inh: inactive

What do the screens show for `O=C(Cn1nc(C(F)(F)F)c2c1CCC2)Nc1ccccc1C(F)(F)F`?
12-hLO inh: inactive; HPGD inh: inactive; IMPase Li inh: inactive; PNC assembly inh: -100.0; ALDH1A1 inh: inactive; IMPase inh: inactive

How did CC(Sc1ccc2c(c1)OCCO2)C(=O)Nc1ccc2c(c1)OCO2 (configuration not stated) do in these assays?
12-hLO inh: inactive; HPGD inh: inactive; IMPase Li inh: inactive; PNC assembly inh: inactive; ALDH1A1 inh: 10µM; IMPase inh: inactive

How did CCc1nc(C)ccc1OC(=O)C12CC3CC(CC(C3)C1)C2 do in these assays?
12-hLO inh: inactive; HPGD inh: inactive; IMPase Li inh: inactive; PNC assembly inh: inactive; ALDH1A1 inh: 18µM; IMPase inh: inactive

How did CCOC(=O)c1cc(C#N)c(SCC(=O)O)[nH]c1=O do in these assays?
IMPase Li inh: inactive; ALDH1A1 inh: inconclusive

What do the screens show for `c1cncc(CNc2ccnc(-c3cccnc3)n2)c1`?
IMPase Li inh: inactive; ALDH1A1 inh: inactive

What do the screens show for `COCC(=O)N1CCc2nc(-c3ccc(OC)cc3C)c3c(c2C1)CO[C@@H](c1ccccc1)C3`?
12-hLO inh: inactive[11.4 µM]; HPGD inh: inactive; IMPase Li inh: inactive; ALDH1A1 inh: inactive[13.5 µM]

Results for CCN1CCN(C(=O)c2ccc(CN(c3ccccc3)S(=O)(=O)c3ccccc3)cc2)CC1 ?
12-hLO inh: inactive; HPGD inh: 14µM; IMPase Li inh: inactive; PNC assembly inh: inconclusive; ALDH1A1 inh: inactive

What do the screens show for `NC(=O)C(=O)O`?
12-hLO inh: inactive; HPGD inh: inactive; IMPase Li inh: inactive; ALDH1A1 inh: inactive; IMPase inh: inactive

How did Cc1nc(NCCO)c2nc(-c3ccccc3)n(CCCN(C)C)c2n1 do in these assays?
12-hLO inh: inactive; HPGD inh: inconclusive; IMPase Li inh: inactive; ALDH1A1 inh: inconclusive

Results for Cc1ccc(NC(=O)Cn2cc(S(=O)(=O)N3CCC(C)CC3)c3ccccc3c2=O)c(Br)c1 ?
IMPase inh: inactive

Results for COc1cc(NC(=O)CCN2CCN(c3ccccc3)CC2)cc(OC)c1 ?
IMPase inh: inactive

How did CCCNC(=O)c1csc2c1CCCCC2 do in these assays?
12-hLO inh: inactive; HPGD inh: inconclusive; IMPase Li inh: inactive; PNC assembly inh: inactive; ALDH1A1 inh: inactive; IMPase inh: inactive
